Source: ChEMBL document CHEMBL4296182, “CO-ADD screening of NIH NCI Diversity Set V”
For part of these data: Entries with a potency or affinity are not part of this list.

Assays:
Staphylococcus aureus = test: Antibacterial activity against Staphylococcus aureus MRSA ATCC 43300 (CO-ADD:GP_020); MIC in CAMBH media using NBS plates, by Resazurin F(560/590); type: functional; conditions: Concentration 20 uM, ASSAY_TEST Inhibition of Bacterial Growth, detection method Resazurin, Fluorescence (ex560/em590), MEDIA CAMHB, plate type 384well, CORNING #3640, time 18 hr
Acinetobacter baumannii = test: Antibacterial activity against Acinetobacter baumannii ATCC 19606 (CO-ADD:GN_034); MIC in CAMBH media using NBS plates, by Resazurin F(560/590); type: functional; conditions: Concentration 20 uM, ASSAY_TEST Inhibition of Bacterial Growth, detection method Resazurin, Fluorescence (ex560/em590), MEDIA CAMHB, plate type 384well, CORNING #3640, time 18 hr
Escherichia coli = test: Antibacterial activity against Escherichia coli ATCC 25922 (CO-ADD:GN_001); MIC in CAMBH media using NBS plates, by Resazurin F(560/590); type: functional; conditions: Concentration 20 uM, ASSAY_TEST Inhibition of Bacterial Growth, detection method Resazurin, Fluorescence (ex560/em590), MEDIA CAMHB, plate type 384well, CORNING #3640, time 18 hr
Klebsiella pneumoniae = conditions: Concentration 20 uM; ASSAY_TEST Inhibition of Bacterial Growth; detection method Absorption (OD600); MEDIA CAMHB; plate type 384well; NBS; CORNING #3640; time 18 hr
Candida albicans = conditions: 20 µM
Cryptococcus neoformans = conditions: Concentration 20 uM; ASSAY_TEST Inhibition of Fungal Growth; detection method Resazurin; Absorption (OD600-OD570); plate type 384well; NBS; CORNING #3640

Compound	Inhibition (Staphylococcus aureus) [%]	Inhibition (Acinetobacter baumannii) [%]	Inhibition (Escherichia coli) [%]	Inhibition (Klebsiella pneumoniae) [%]	Inhibition (Candida albicans) [%]	Inhibition (Cryptococcus neoformans) [%]
N=C(N)NC(=N)Nc1ccc(O)cc1	11.3	-14.34	13.43	0.41	0.07	-11.16
COC(=O)C(=Cc1ccccc1[N+](=O)[O-])C(=O)OC	-1.4	-8.17	9.13	10.58	9.98	-18.32
Nc1ccc2c(c1)nnn2-c1ccccc1	10.19	-3.79	12.06	-7.86	-4.43	-12.32
CN(C)c1ccc(/C=C/c2ccc3ccccc3n2)cc1	-2.51	5.82	5.25	10.87	5.63	-14.32
CC(=O)OC1CCC2(C)C(=CCC3C2CCC2(C)C3CC3OC4(CCC(C)CN4)C(C)C32)C1 (stereo not given)	-5.01	-6.15	18.44	9.38	6.33	14.75
O=c1cc(-c2ccc(O)cc2)oc2c(O)c(O)c(O)c(O)c12	7.67	-15.85	3.54	11.62	6.97	-2.27
O=C(O)c1ccc2c(c1Nc1ccccc1)C(=O)c1ccccc1C2=O	9.32	-23.2	18.5	7	1.26	-10.37
CCSc1nc(C)c(C)c(O)n1	-7.95	-12.73	10.67	6.61	2.45	-10.18
c1ccc(-c2ccc3c(c2)NC(C2Nc4cc(-c5ccccc5)ccc4O2)O3)cc1 (stereo not given)	3.85	1.02	2.77	24.34	-1.54	-14.91
Cc1cc2cc3n(c2nn1)N=C(Cl)CC3	10.12	6.88	-0.69	18.79	2.37	-3.5
CC1=NC2=CC=CC3=NC(C(Cl)(Cl)Cl)=NC(=N1)N23	-3.19	10.22	9.49	11.94	1.15	-10.05
O=[N+]([O-])c1cccnc1Oc1cccnc1	16.25	-14.38	11.2	9.34	-2.59	-10.27
NC(=O)Cc1ccc2c(c1)[nH]c1ccccc12	5.19	-14.3	7.64	6.47	5.86	-8.43
CCCC1OC(c2cc3c(cc2Cl)OCO3)OCC1CC (stereo not given)	3.15	-17.34	11.31	6.46	5.6	-15.5
O=C1c2cc([N+](=O)[O-])ccc2-c2cc(Br)c(NC(=NO)C(F)(F)F)cc21	19.28	-25.99	18.87	6.86	-4.85	-6.6
Nc1ccc(-c2nc3nc(N)nc(N)c3nc2-c2ccc(N)cc2)cc1	11.99	-8.41	-0.05	5.53	0.39	-7.52
O=C(O)c1ccccc1C(=O)Nc1cccc([N+](=O)[O-])c1	-4.11	-9.98	-2.38	3.82	3.86	-3.03
Oc1nc2[nH]c(Cl)nc(Cl)c-2n1	12.09	-10.58	13.78	9.63	-2.33	-19.04
CCOC(=O)Nc1ccc2[nH]c(-c3cscn3)nc2c1	14.96	-19.41	13.31	4.63	-2.03	-11.31
C(=C\CSc1ccccn1)/CSc1ccccn1	10.81	-13.92	9.4	8.71	2.49	-12.06
O=C1OC(CN(Cc2ccccc2)Cc2ccccc2)CN1/N=C/c1ccc([N+](=O)[O-])o1 (stereo not given)	-19.95	-14.51	10.29	6.15	10.5	-4.47
O=C(NC1(N2CCOCC2)CC1)c1ccc(Cl)cc1	6.77	-6.57	-5.43	3.34	2.83	-0.42
NC(=O)Nc1ccc(Nc2ccccc2)cc1	15.79	-8.02	5.39	5.31	0.18	-3.95
CC1(c2ccc3ccccc3c2)CCC(=O)O1 (stereo not given)	11.1	-6.13	7.71	5.94	2.15	-9.46
CCOC(=O)Cc1cnc(S)nc1O	9.6	-11.54	7.99	8.74	1.43	-1.74

Compound	Inhibition (Staphylococcus aureus) [%]	Inhibition (Acinetobacter baumannii) [%]	Inhibition (Escherichia coli) [%]	Inhibition (Klebsiella pneumoniae) [%]	Inhibition (Candida albicans) [%]	Inhibition (Cryptococcus neoformans) [%]
CC1=NC(C)(C)CC2CCC(O)C12 (stereo not given)	15.01	-5.87	9.74	11.22	1.52	-2.24
COc1ccc(/N=N/c2c(N)n[nH]c2N)cc1	9.98	-10.61	6.79	12.54	3.82	-6.57
CCOC(=O)C(Cc1ccc(O)cc1)Nc1nc2ccccc2o1 (stereo not given)	27.08	-2.1	6.27	19.95	10.7	8.22
CC(NC(=O)c1ccc(Cl)c(Cl)c1)c1ccc(-c2ccccc2)cc1 (stereo not given)	12.08	7.23	12.06	14.03	-5.14	-10.74
O=S(=O)(c1ccc2c(c1)CCCN2)N1CCC[C@H]2CCCC[C@@H]21	4.63	-20.33	3.15	6.75	8.6	-4.42
Nc1nc(N)c(/C=N/c2ccc(Br)cc2)c(Nc2ccc(Br)cc2)n1	-2.53	-11.54	5.75	-1.66	-1.08	1.82
COc1ccc(OCC(O)CN2CCN(c3ccc(Cl)cc3)CC2)cc1 (stereo not given)	-0.5	8.48	10.52	5.97	-0.41	-11.59
Sc1nccn1-c1ccccc1Cl	5.33	14.25	-3.3	6.92	3.82	-5.04
C/C(=N\O)[C@H]1CC[C@H]2[C@@H]3CC[C@@H]4C/C(=N/O)CC[C@]4(C)[C@H]3[C@@](C)(O)C[C@]12C	13.92	2.13	6.69	4.28	2.6	-11.49
CN1C(=O)CC2(C)C1=CCc1scnc12 (stereo not given)	8.85	8.37	0.52	4.25	2.6	-1.43
NC(CSC1(c2cccc3ccccc23)c2ccccc2-c2ccccc21)C(=O)O (stereo not given)	9.31	-6.6	9.55	13.19	7.56	-2.74
CN(C)S(=O)(=O)c1ccccc1N=C=S	19.33	5.01	10.9	5.89	4.38	-9.71
CCc1ccc(CCN2C(=O)c3ccccc3C2=O)nc1	9.03	4.62	-1.52	17.62	2.59	-6.09
Cc1cc(N(C)C)ccc1/N=N/c1ccc2ncccc2c1	1.18	-8.44	5.41	5.32	3.26	-12.5
CC(=O)Nc1ccc(OC(=O)Oc2ccc(NC(C)=O)cc2)cc1	37.09	-4.35	7.78	22.87	5.36	-3.28
CSc1ccc2c(c1)C(N1CCN(C)CC1)Cc1ccccc1S2.O=C(O)/C=C\C(=O)O (stereo not given)	-0.23	-8.02	11.6	5.53	2.59	-7.96
O=C(Nc1ccc(Cl)c([N+](=O)[O-])c1)Nc1nc2ccccc2s1	44.46	0.46	3.52	21.95	9.03	11.69
CC(C)c1nc2c(=O)n(C)c(=O)n(C)c2[nH]1	10.47	-19.52	12.69	-1.01	-1.8	-13.14
Oc1ccc(-c2nc3ccccc3s2)c(O)c1	-7.97	-9.73	5.22	6.81	13.4	-4.68
CC1=CC2=C(C=O)C(=O)[C@](C)(O)[C@@H](O)C2=CO1	-0.76	11.76	8.5	9.69	4.9	-12.05
FC(F)(F)c1nc2nc(Cl)c(Cl)nc2n1CCCN1CCOCC1	14.57	9.11	-16.14	4.93	5.42	38.81
O=C(/C=C\c1ccc2ccccc2n1)c1cc(Cl)ccc1O	-11.69	-4.27	-19.12	3.11	16.4	-1.96
O=C(O)/C=C/C(=O)Nc1cccc2cccnc12	36.64	-0.12	28.31	7.62	8.39	9.5
CC(C)(C)c1ccc(C(=O)Nc2ccc(S(N)(=O)=O)cc2)cc1	29.14	5.57	7.06	7.59	2.9	-15.62
C=CCN(CC=C)C(=O)Nc1cc(OC)ccc1OC	-0.3	-10.17	5.84	8.16	3.21	-3.48
